Out of some 52,000 compounds screened, about 4,300 (8.3%) were called active. The list comes from a sample in which actives are over-represented; it also holds similar structures and randomly drawn compounds. A number with no mark means an inactive call. Rule as the data show it: active = survival mostly below about 52% (no sharp cut-off); inactive = mostly above about 56%.
test system: DeltatarO mutant; test: S. aureus survival, RN4220 and DeltatarO strains – OD600, teichoic acid synthesis inhibitors, primary screen (AID 463173); settings: S. aureus RN4220 wild type/DeltatarO growth, OD600, 18 h, active compounds read low, screened at 18.75 µg/mL (by protocol)

| SMILES | survival |
| --- | --- |
| Cc1ccc2cc3cc(C(=O)N4CCN(c5ccccc5)CC4)oc3nc2c1 | 61% |
| CCOc1ccc(-n2nc3ccc(NC(=O)c4cccc(F)c4)cc3n2)cc1 | 84% |
| CC(CNC(=O)CCn1c(=O)c2cccn2c2ccc(F)cc21)c1ccccc1 (stereo not drawn) | 34% (active) |
| Cn1c(NCc2ccccc2F)nc2ccccc21 | 93% |
| O=C(Nc1ccc(OC(F)(F)F)cc1)c1noc2c1CCCC2 | 65% |
| Cc1ccc(C(=O)Nc2ccc(Br)cc2)cc1S(=O)(=O)NCc1ccccc1 | 83% |
| C=Cc1ccc(Cn2c(=O)cc(C)c3c(C)nn(C)c32)cc1 | 8% (active) |
| CN1CCN(C(c2ccccc2)c2sc3nc(-c4ccco4)nn3c2O)CC1 (stereo not drawn) | 75% |
| CC(C)(C)c1ccc(C(=O)Nc2ccccc2C(=O)OCc2cc(=O)n3ccsc3n2)cc1 | 73% |
| Cc1ccc(S(=O)(=O)C(CNC(=O)C(=O)NCCc2ccccc2)c2cccs2)cc1 (stereo not drawn) | 107% |
| CCOCN(C(=O)Cn1c(COC)nc2ccccc21)c1c(C)cccc1CC | 95% |
| N#CCCCN1C(=O)C(=C(C#N)C#N)c2ccccc21 | 75% |
| O=c1c2ccccc2n(Cc2ccccc2Cl)c(=O)n1CCc1ccccc1 | 60% |
| CCOC(=O)c1sc2cccc(F)c2c1S(=O)(=O)N1CCN(c2cccc(Cl)c2)CC1 | 102% |
| CC1=C(C(=O)OC2CCCCCC2)C(c2c(Cl)cccc2Cl)CC(=O)N1 (stereo not drawn) | 32% (active) |
| Cc1ccccc1C(=O)Nc1sc2c(c1C(=O)O)CCC(C(C)(C)C)C2 (stereo not drawn) | -2% (active) |
| CC(C)CCNC(=O)CSc1nc2ccccc2nc1Cc1ccccc1 | 82% |
| CC(C)CCn1c(=O)c2sccc2n2c(CCCC(=O)NCCc3ccccc3)nnc12 | 68% |
| Cc1ccc(NC(=O)Cc2csc(C)n2)c(C)c1 | 40% (active) |
| CCOC(=O)c1cnc2ccc(OCC)cc2c1NCCc1ccc(OC)c(OC)c1 | 116% |
| COc1ccccc1Cn1c(CNS(=O)(=O)c2ccc3c(c2)CCCC3)nc2cccnc21 | 96% |

| SMILES | survival |
| --- | --- |
| Cc1cccc(CNC(=O)CS(=O)(=O)c2cccc3nsnc23)c1 | 78% |
| CCOC(=O)c1cnc2cc(C(F)(F)F)ccc2c1Nc1ccc(F)cc1F | 2% (active) |
| CCC(Nc1ccc(-c2nc(-c3ccco3)no2)cc1[N+](=O)[O-])c1ccccc1 (stereo not drawn) | 53% |
| COc1ccc(NC(=O)c2c(NC(=O)C(F)(F)F)sc3c2CCCCC3)cc1 | 2% (active) |
| COC(=O)c1cc(NC(=O)Cn2nc(C)n3cccc3c2=O)cc(C(=O)OC)c1 | 87% |
| COc1ccc(S(=O)(=O)Nc2ccc3c(c2)N(C(C)=O)CCC3)cc1F | 85% |
| CCc1ccccc1NC(=O)C1CCN(S(=O)(=O)c2ccccc2)CC1 | 56% |
| CCOc1cc(C2C(C(=O)OC)=C(C)NC3=C2C(=O)c2ccccc23)cc(Br)c1OCC (stereo not drawn) | 47% |
| COc1ccc(NC(=O)c2ccc3c(c2)N(Cc2cccc(Cl)c2)C(=O)c2ccccc2S3=O)cc1Cl (stereo not drawn) | 112% |
| CCN1c2ccccc2-c2nc(SCC(=O)Nc3cc(C)c(Cl)cc3OC)ncc2S1(=O)=O | 91% |
| O=C(COc1ccc(F)cc1)Nc1nnc(S(=O)(=O)N2CCc3ccccc32)s1 | 17% (active) |
| Cc1ccc(C(c2cccc(Br)c2)c2c(C)[nH]c3ccccc23)s1 (stereo not drawn) | 65% |
| CCOC(=O)c1sc2ccccc2c1S(=O)(=O)NCc1ccc(F)cc1 | 94% |
| O=C1CC(CSc2nnnn2-c2ccccc2)=NN1 | 101% |
| COCCn1c(C)cc(O)c(C(c2ccc(F)cc2)N2CCN(c3ccccc3)CC2)c1=O (stereo not drawn) | 47% (active) |
| Cc1cccn2c(=O)c(C(=O)NCCc3ccc(Cl)cc3)cnc12 | 83% |
| Cc1c(Cl)cccc1NC(=O)c1cc(-c2ccc3c(c2)OCO3)on1 | 69% |
| CCC1CN(C(=O)N2CCC(C(=O)NCc3ccco3)CC2)c2ccccc2O1 (stereo not drawn) | 66% |
| COc1cccc(N2CCN(C(=O)C(CCSC)NS(=O)(=O)c3ccc4c(c3)oc(=O)n4C)CC2)c1 (stereo not drawn) | 106% |
| CCOc1ccc(NC(=O)Cn2c(=O)c(CNc3ccc(CC)cc3)cc3cc4c(cc32)OCO4)cc1 | 47% (active) |
| Cc1cccc(-c2nc3c4ccccc4nc(NCc4ccccc4Cl)n3n2)c1 | 138% |

| SMILES | survival |
| --- | --- |
| Cc1cccc(C(=O)Nc2nnc(S(=O)(=O)N(C)Cc3ccccc3)s2)c1 | 23% (active) |
| COc1cccc(C(C(=O)NC2CCCCC2)N(C(=O)c2ccccn2)c2cccnc2)c1 (stereo not drawn) | 81% |
| COC(=O)c1ccc(NC(=O)C2(S(=O)(=O)c3ccc(C)cc3)CC2)cc1 | 134% |
| COc1ccc(NC(=O)CSC2=Nc3ccccc3C3=NC(CCC(=O)NCc4cccs4)C(=O)N23)cc1 (stereo not drawn) | 93% |
| Cc1cccc(NC(c2cccc(Cl)c2)c2ccc3cccnc3c2O)n1 (stereo not drawn) | 2% (active) |
| Cc1ccc(C)c(N2CCN(C(=O)CCS(=O)(=O)c3ccc4c(c3)CC(=O)N4C)CC2)c1 | 89% |
| Cc1c(Cl)cccc1Nc1nn2c(=O)c3ccccc3nc2s1 | 73% |
| CCN(CC)c1ccc(NC(=O)c2cc(C)nc3c2c(C)nn3-c2cccc(F)c2)c(C)c1 | 100% |
| CCOC(=O)COc1nc(C)c(Br)c(OC)n1 | 81% |
| Cc1ccc(NC(=O)CSc2nc3ccc(NC(=O)COc4ccc(C)cc4)cc3s2)cc1 | 83% |
| Nc1n[nH]c2nc(C(F)(F)F)cc(=O)n12 | 62% |
| CCOc1ccc2oc(=O)cc(CN3CCN(c4ccccc4)CC3)c2c1 | 83% |
| CCCCNC(=O)c1[nH]c2ccccc2c1Sc1ccc(C)cc1 | 75% |
| CC1(C)CC(=O)C2=C(C1)OC(N)=C(C#N)C2c1ccc2c(c1Cl)OCO2 (stereo not drawn) | 97% |
| CN(C)C(=O)COc1ccc(S(=O)(=O)c2ccc(OCC(=O)N(C)C)cc2)cc1 | 109% |
| CC(C)Nc1nc2c(S(=O)(=O)c3cccc(Cl)c3)nnn2c2ccsc12 | 70% |
| Cc1ccc(CNC(=O)CSc2c(C(C)C)cnc3c2c(=O)n(C)c(=O)n3C)cc1 | 85% |
| COc1ccc(NC(=O)CCS(=O)(=O)c2nc(-c3ccc4c(c3)OCO4)cc(C(F)(F)F)n2)cc1 | 103% |
| COc1ccccc1OC(C)C(=O)Nc1cccc(-c2nc3ccccc3o2)c1 (stereo not drawn) | 18% (active) |
| Cc1cc(NC(=O)CSc2nc3c([nH]c4ccccc43)c(=O)n2-c2cccc(Cl)c2)no1 | 73% |
| CC(C)c1ccc(NC(=O)c2cc(S(=O)(=O)NC3CCCCC3)ccc2F)cc1 | 102% |

Reference: PubChem BioAssay AID463173 (ICCB-Longwood Screening Facility, Harvard Medical School, 2010)
